# Laboratory results taken from PubChem BioAssay.
# Several values for one entry are separate records, joined by “and”; a condition that tells them apart may be missing. Equal values may be shown once. Inconclusive results are not listed. Activity calls are given as the source filed them.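 How the source made its calls, unless noted: active means normalized viability below 100% at a tested concentration; inactive means the rest.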
# Experiments:
# [1] = growth inhibition of DIPG glioma cells, dose response, cell-based, SU-DIPG-XVII, MIPE5.0, CellTiter-Glo, qHTS (AID 1347060; cut-off not given, nearly all actives have AC50 up to about 26 µM;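 on AC50: cells exposed to compound for 48 hours before viability readout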); conditions: SU-DIPG-XVII viability, CellTiter-Glo ATP luminescence
# [2] = growth inhibition of DIPG glioma cells, dose response, cell-based, SU-DIPG-XIII, MIPE4.0, CellTiter-Glo, qHTS (AID 1347061; cut-off not given, nearly all actives have AC50 up to about 37 µM;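 further: cells exposed to compound for 48 hours before readout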); conditions: SU-DIPG-XIII viability, CellTiter-Glo ATP luminescence
# [3] = growth inhibition of DIPG glioma cells, dose response, cell-based, SU-DIPG-IV, MIPE4.0, CellTiter-Glo, qHTS (AID 1347063; cut-off not given, nearly all actives have AC50 up to about 30 µM;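 further: compound exposure lasted 48 hours before the viability readout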); conditions: SU-DIPG-IV viability, CellTiter-Glo ATP luminescence
# [4] = SU-DIPG-VI glioma cell viability, MIPE4.0 library, CellTiter-Glo luminescence, qHTS (AID 1347066; cut-off not given, nearly all actives have AC50 up to about 30 µM;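 further: cells exposed to compound for 48 hours before readout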); conditions: CellTiter-Glo ATP luminescence
# [5] = JHH-DIPG-1 glioma cell viability, MIPE5.0 library, CellTiter-Glo luminescence, qHTS (AID 1347067; cut-off not given, nearly all actives have AC50 up to about 26 µM;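 further: cells exposed to compound for 48 hours before readout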); conditions: JHH-DIPG-1 glioma viability, CellTiter-Glo ATP luminescence
# [6] = SU-DIPG-XXV glioma cell viability, MIPE5.0 library, qHTS (AID 1347068; cut-off not given, nearly all actives have IC50 up to about 30 µM)
# [7] = viability loss in pontine glioma line – cell-based, SU-DIPG-XXV, MIPE5.0, CellTiter-Glo, qHTS, dose response (AID 1347065; cut-off not given, nearly all actives have AC50 up to about 26 µM;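 further: cells exposed to compound for 48 hours before ATP readout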); conditions: CellTiter-Glo ATP luminescence
# [8] = modifiers of HSF1 nuclear foci, imaging, Selleck Cancer Library (AID 1347162; in the data active means plate-normalised HSF1 focus index below about 0.46); conditions: human cells, at 10 µM; SSMD: measured here: HSF1 foci SSMD mean; cell count: measured here: cell number; plate-normalised HSF1 focus index: stronger effect = lower value
# [9] = ovarian cancer cell viability with rucaparib, profiling panel, oncology-focused library, rucaparib conditional (AID 1508598); conditions: patient-derived ovarian cancer cells, CellTiter-Glo viability, 144 h, stronger effect = lower value
# [10] = LFS_MB_P medulloblastoma growth inhibition, cell-based, chromothripsis tumors, cisplatin or BGB combos (AID 1671449; in the data active means inhibition above about 80%;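 further: cells exposed for 96 hours; 0% = vehicle DMSO and 100% = killing by high DMSO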); conditions: LFS_MB_P medulloblastoma cells
# [11] = HDN33 neuroblastoma growth inhibition, cell-based, chromothripsis tumors, cisplatin or BGB combos (AID 1671450; in the data active means inhibition above about 80%;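 further: cells exposed to compound for four days; 0% = vehicle DMSO and 100% = cell killing by high DMSO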); conditions: HDN33 neuroblastoma cells, stronger effect = higher value
# [12] = ICB984 medulloblastoma cell growth inhibition, synergistic combos for chromothripsis tumors, cisplatin or BGB combos (AID 1671451; call rule not given here;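 further: cells exposed for 96 hours before readout; 0% = vehicle DMSO and 100% = killing by high DMSO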); conditions: ICB984 medulloblastoma cells, drug combinations, stronger effect = higher value
# [13] = HTB85 osteosarcoma cell growth inhibition, synergistic combos for chromothripsis tumors, BGB or cisplatin IC20 combos (AID 1671453; in the data active means inhibition above about 80%;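 further: cells exposed for 96 hours before readout; 0% = vehicle DMSO and 100% = high DMSO killing control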); conditions: HTB85 osteosarcoma cells, drug combinations, stronger effect = higher value
# [14] = MDA-MB-436 breast carcinoma cell growth inhibition, synergistic combos for chromothripsis tumors, BGB or cisplatin combos (AID 1671458; call rule not given here;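 further: cells exposed for 96 hours; 0% = vehicle DMSO and 100% = killing by high DMSO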); conditions: MDA-MB-436 breast carcinoma growth inhibition, drug combinations, stronger effect = higher value
# [15] = growth inhibition of BT084 medulloblastoma cells, cell-based, ICGC_MB145, cisplatin and BGB IC40 combos (AID 1671461; in the data active means inhibition above about 80%;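 further: cells exposed to drugs for 96 hours; 0% = vehicle DMSO and 100% = high DMSO full killing control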); conditions: drug combinations, stronger effect = higher value
# [16] = growth inhibition of RCMB18 medulloblastoma cells, cell-based, cisplatin and BGB IC40 combos (AID 1671462; in the data active means inhibition above about 80%;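 further: cells exposed to compound for four days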); conditions: stronger effect = higher value
smiles,measurement,setting,value
Cc1n[nH]c(C)c1Cc1sc2c(c1C(=O)N1C[C@H](O)CO1)c(=O)n(C)c(=O)n2CC(C)C,outcome,[1],inactive
same,outcome,[2],inactive
same,outcome,[3],inactive
same,outcome,[4],inactive
same,outcome,[5],inactive
same,outcome,[6],inactive
C/C=C/C[C@@H](C)C(=O)[C@H]1C(=O)N[C@@H](C(C)C)C(=O)N(C)CC(=O)N(C)[C@@H](CC(C)C)C(=O)N[C@@H](C(C)C)C(=O)N(C)[C@@H](CC(C)C)C(=O)N[C@@H](C)C(=O)N[C@H](C)C(=O)N(C)[C@@H](CC(C)C)C(=O)N(C)[C@@H](CC(C)C)C(=O)N(C)[C@@H](C(C)C)C(=O)N1C,AC50,[1],8.11 µM (active)
same,AC50,[2],18.7 µM (active)
same,AC50,[7],5.74 µM (active)
C[C@@H]1CN(CC(=O)Nc2ccc3c(c2)Cc2cccc(-c4cc(=O)cc(N5CCOCC5)o4)c2S3)C[C@H](C)O1,AC50,[1],23.5 µM (active)
same,outcome,[2],inactive
same,AC50,[3],13.2 µM (active)
same,AC50,[7],18.6 µM (active)
same,SSMD,[8],2.96
same,cell count,[8],6620
same,plate-normalised HSF1 focus index,[8],1.15 (inactive)
same,viability,"[9]; at 0.000305 µM, OCI-C5x cells, with rucaparib 10 µM, 100% = cells with rucaparib alone",106% (inactive)
same,viability,"[9]; at 0.000305 µM, OCI-C5x cells, without rucaparib",116% (inactive)
same,viability,"[9]; at 0.000305 µM, OCI-P5x cells, with rucaparib 20 µM, 100% = cells with rucaparib alone",111% (inactive)
same,viability,"[9]; at 0.000305 µM, OCI-P5x cells, without rucaparib",119% (inactive)
same,viability,"[9]; at 0.00122 µM, OCI-C5x cells, with rucaparib 10 µM, 100% = cells with rucaparib alone",108% (inactive)
same,viability,"[9]; at 0.00122 µM, OCI-C5x cells, without rucaparib",123% (inactive)
same,viability,"[9]; at 0.00122 µM, OCI-P5x cells, with rucaparib 20 µM, 100% = cells with rucaparib alone",108% (inactive)
same,viability,"[9]; at 0.00122 µM, OCI-P5x cells, without rucaparib",121% (inactive)
same,viability,"[9]; at 0.00488 µM, OCI-C5x cells, with rucaparib 10 µM, 100% = cells with rucaparib alone",112% (inactive)
same,viability,"[9]; at 0.00488 µM, OCI-C5x cells, without rucaparib",129% (inactive)
same,viability,"[9]; at 0.00488 µM, OCI-P5x cells, with rucaparib 20 µM, 100% = cells with rucaparib alone",108% (inactive)
same,viability,"[9]; at 0.00488 µM, OCI-P5x cells, without rucaparib",108% (inactive)
same,viability,"[9]; at 0.0195 µM, OCI-C5x cells, with rucaparib 10 µM, 100% = cells with rucaparib alone",113% (inactive)
same,viability,"[9]; at 0.0195 µM, OCI-C5x cells, without rucaparib",128% (inactive)
same,viability,"[9]; at 0.0195 µM, OCI-P5x cells, with rucaparib 20 µM, 100% = cells with rucaparib alone",104% (inactive)
same,viability,"[9]; at 0.0195 µM, OCI-P5x cells, without rucaparib",108% (inactive)
same,viability,"[9]; at 0.0781 µM, OCI-C5x cells, with rucaparib 10 µM, 100% = cells with rucaparib alone",110% (inactive)
same,viability,"[9]; at 0.0781 µM, OCI-C5x cells, without rucaparib",127% (inactive)
same,viability,"[9]; at 0.0781 µM, OCI-P5x cells, with rucaparib 20 µM, 100% = cells with rucaparib alone",107% (inactive)
same,viability,"[9]; at 0.0781 µM, OCI-P5x cells, without rucaparib",109% (inactive)
same,viability,"[9]; at 0.313 µM, OCI-C5x cells, with rucaparib 10 µM, 100% = cells with rucaparib alone",106% (inactive)
same,viability,"[9]; at 0.313 µM, OCI-C5x cells, without rucaparib",132% (inactive)
same,viability,"[9]; at 0.313 µM, OCI-P5x cells, with rucaparib 20 µM, 100% = cells with rucaparib alone",102% (inactive)
same,viability,"[9]; at 0.313 µM, OCI-P5x cells, without rucaparib",98.9% (active)
same,viability,"[9]; at 1.25 µM, OCI-C5x cells, with rucaparib 10 µM, 100% = cells with rucaparib alone",101% (inactive)
same,viability,"[9]; at 1.25 µM, OCI-C5x cells, without rucaparib",138% (inactive)
same,viability,"[9]; at 1.25 µM, OCI-P5x cells, with rucaparib 20 µM, 100% = cells with rucaparib alone",91.6% (active)
same,viability,"[9]; at 1.25 µM, OCI-P5x cells, without rucaparib",93.8% (active)
same,viability,"[9]; at 5 µM, OCI-C5x cells, with rucaparib 10 µM, 100% = cells with rucaparib alone",106% (inactive)
same,viability,"[9]; at 5 µM, OCI-C5x cells, without rucaparib",132% (inactive)
same,viability,"[9]; at 5 µM, OCI-P5x cells, with rucaparib 20 µM, 100% = cells with rucaparib alone",76.3% (active)
same,viability,"[9]; at 5 µM, OCI-P5x cells, without rucaparib",81.8% (active)
same,inhibition,"[10]; at 0.5 µM, stronger effect = higher value",-5.76% (inactive) and -8.68% (inactive)
same,inhibition,"[10]; measured here: combination with BGB IC20, at 0.005 µM",12.1% and -26.9%
same,inhibition,"[10]; measured here: combination with BGB IC40, at 0.005 µM",76.1% and -29.5%
same,inhibition,"[10]; measured here: combination with BGB IC40, at 0.05 µM",-11.7% and -51.5%
same,inhibition,"[10]; measured here: combination with cisplatin, at 0.5 µM, stronger effect = higher value",39.6% and -32.3%
same,inhibition,"[10]; measured here: combination with cisplatin, at 5 µM, stronger effect = higher value",-23.3% and -90%
same,inhibition,"[11]; BGB combo, at 5 µM",2.05% and 13.3%
same,inhibition,[11]; at 0.5 µM,-17.5% (inactive) and -12.8% (inactive)
same,inhibition,"[11]; cisplatin combo, at 5 µM",-12.4% and 5.9%
same,inhibition,"[11]; measured here: with BGB IC20 combination, at 0.5 µM",-16.8% and -1.93%
same,inhibition,"[11]; measured here: with cisplatin IC20 combination, at 0.5 µM",-12.5% and -11.1%
same,inhibition,"[11]; single agent, at 5 µM",-33.9% and 16.4%
same,inhibition,"[12]; BGB IC20 combo, at 0.005 µM",4.72% and 10.1%
same,inhibition,"[12]; BGB IC40 combo, at 0.005 µM",-39.9% and -9.84%
same,inhibition,"[12]; BGB IC40 combo, at 0.05 µM",3.85% and -15.8%
same,inhibition,[12]; at 0.5 µM,-19.3% (inactive) and -37.2% (inactive)
same,inhibition,"[12]; cisplatin combo, at 0.05 µM",-0.996% and -20%
same,inhibition,"[12]; cisplatin combo, at 0.5 µM",-20.2% and -42.2%
same,inhibition,"[12]; cisplatin combo, at 5 µM",2.43% and -58.6%
same,inhibition,"[12]; measured here: 5 uM single agent, at 5 µM",-28.1% and -5.43%
same,inhibition,[13]; at 0.5 µM,-24.8% (inactive) and -13.9% (inactive)
same,inhibition,"[13]; measured here: with BGB IC20, at 0.5 µM",-22.3% and -11.4%
same,inhibition,"[13]; measured here: with BGB IC20, at 5 µM",-3.78% and 16.9%
same,inhibition,"[13]; measured here: with cisplatin IC20, at 0.5 µM",-22.4% and -22.3%
same,inhibition,"[13]; measured here: with cisplatin IC20, at 5 µM",1.95% and -37.3%
same,inhibition,"[13]; single agent, at 5 µM",-2.38% and 8.59%
same,inhibition,[14]; at 0.5 µM,-6.48% (inactive) and -14.8% (inactive)
same,inhibition,"[14]; measured here: BGB combination, at 0.5 µM",-1.79% and -20.6%
same,inhibition,"[14]; measured here: BGB combination, at 5 µM",17.7% and 3.62%
same,inhibition,"[14]; measured here: cisplatin combination, at 0.5 µM",-20.7% and -21.7%
same,inhibition,"[14]; measured here: cisplatin combination, at 5 µM",7.96% and -7.31%
same,inhibition,[15]; at 0.5 µM,-1.92% (inactive) and -6.86% (inactive)
same,inhibition,"[15]; cisplatin combination, at 0.5 µM",-3.42% and -23.5%
same,inhibition,"[15]; cisplatin combination, at 5 µM",-136% and -3.01%
same,inhibition,"[15]; measured here: BGB IC40 combination 0.05 uM, at 0.05 µM",-6.42% and -21%
same,inhibition,"[15]; single agent, at 5 µM",4.22% and -18.6%
same,inhibition,[16]; at 0.5 µM,1.57% (inactive) and -21.5% (inactive)
same,inhibition,"[16]; cisplatin combo, at 5 µM",-0.721% and -71.8%
same,inhibition,"[16]; measured here: BGB IC40 combination, at 0.05 µM",9.68% and -19.2%
same,inhibition,"[16]; measured here: combination with cisplatin, at 0.5 µM",-13.6% and -9.04%
same,inhibition,"[16]; single agent, at 5 µM",36.4% and -12.2%
